Compounds without any hit were thinned out: in the full panel of roughly 79,000, 15% have a hit. Activity calls are given as the source filed them. Rule as the data show it: active = growth inhibition above about 70%; inactive = the rest.
Tests used:
[1] = NCI Yeast Anticancer Drug Screen. Data for the rad52 strain (AID 147);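 also: 0% = growth of vehicle-treated control cultures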; conditions: S. cerevisiae rad52 mutant growth inhibition, active compounds read high
How it was run: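 DNA repair-defective yeast; compound exposure; growth scored against vehicle controls.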

[2] = NCI Yeast Anticancer Drug Screen. Data for the wt1 strain (AID 149);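 also: 0% = growth of vehicle-treated wt1 cultures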; conditions: S. cerevisiae wt1 strain (SPY 50644) growth inhibition, active compounds read high
How it was run: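 Each compound is tested on wt1 yeast and the loss of growth versus vehicle gives the inhibition value.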

[3] = NCI Yeast Anticancer Drug Screen. Data for the rad50EPP+ strain (AID 151);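 also: 0% = growth of vehicle-treated control cultures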; conditions: S. cerevisiae rad50 mutant strain, active compounds read high
How it was run: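 rad50EPP+ yeast treated with test compounds. Readout: growth vs vehicle control.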

[4] = NCI Yeast Anticancer Drug Screen. Data for the mgt1 strain (AID 153); conditions: S. cerevisiae mgt1 mutant growth inhibition, active compounds read high
How it was run: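 Growth inhibition relative to vehicle controls was scored for the mgt1 yeast strain after compound exposure.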

[5] = NCI Yeast Anticancer Drug Screen. Data for the rad50 strain (AID 155);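 also: 0% = growth of vehicle-only cultures of the same strain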; conditions: S. cerevisiae rad50 strain growth inhibition, active compounds read high
How it was run: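 Vehicle-treated cultures provide the reference for the growth inhibition reported for compound-exposed, repair-deficient yeast.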

[6] = NCI Yeast Anticancer Drug Screen. Data for the mec2-1 strain (AID 157); conditions: S. cerevisiae mec2-1 strain, active compounds read high
How it was run: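 Growth inhibition is read against vehicle-treated controls after compound exposure of the mec2-1 yeast strain, which is defective in DNA damage repair or cell cycle control.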

[7] = NCI Yeast Anticancer Drug Screen. Data for the rad14 strain (AID 159);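 also: 0% = growth of vehicle-treated control cultures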; conditions: S. cerevisiae rad14 strain growth inhibition, active compounds read high
How it was run: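 Inhibition of growth is reported for a repair-deficient yeast mutant following compound treatment, calculated relative to cultures that received vehicle.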

[8] = NCI Yeast Anticancer Drug Screen. Data for the sgs1 mgt1 strain (AID 161);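 also: 0% = growth of cultures given vehicle only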; conditions: S. cerevisiae sgs1 mgt1 strain, active compounds read high
How it was run: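 Growth of a repair-deficient yeast mutant was monitored after compound treatment and expressed as inhibition relative to vehicle-treated cultures.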

[9] = NCI Yeast Anticancer Drug Screen. Data for the CLN2oe strain (AID 163);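 also: 0% = growth of vehicle-only control cultures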; conditions: S. cerevisiae CLN2oe strain, active compounds read high
How it was run: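 Compound-treated yeast; growth vs vehicle ctrl = % inhibition. Genetically altered strain (cell-cycle control).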

[10] = NCI Yeast Anticancer Drug Screen. Data for the cln2 rad14 strain (AID 165);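 also: 0% = growth equal to vehicle treated cultures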; conditions: S. cerevisiae cln2 rad14 strain, active compounds read high
How it was run: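 Growth inhibition, relative to vehicle-treated controls, is the read-out. The test organism is a yeast strain with defined genetic alterations, cln2 rad14.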

[11] = NCI Yeast Anticancer Drug Screen. Data for the bub3 strain (AID 167); conditions: S. cerevisiae bub3 mutant strain, active compounds read high
How it was run: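 Mutant yeast screening strain plus compound; vehicle-treated cultures serve as the 0% inhibition reference.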

[12] = NCI Yeast Anticancer Drug Screen. Data for the wt2 strain (AID 169); conditions: S. cerevisiae wt2 strain growth inhibition, active compounds read high
How it was run: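 Compound exposure of yeast; growth compared with vehicle controls; inhibition reported.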

[13] = NCI Yeast Anticancer Drug Screen. Data for the mlh1 strain (AID 171);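 also: 0% = growth of vehicle-treated control cultures of the same strain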; conditions: S. cerevisiae mlh1 strain growth inhibition, active compounds read high
How it was run: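 Compounds are applied to a genetically altered yeast strain, and its growth is compared with that of vehicle-treated cultures to give percent inhibition.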

[14] = NCI Yeast Anticancer Drug Screen. Data for the sgs1 strain (AID 173);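 also: 0% = growth of vehicle-only control cultures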; conditions: S. cerevisiae sgs1 mutant, active compounds read high
How it was run: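 Compounds applied to genetically altered yeast; growth compared with vehicle-treated cultures to give % inhibition.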

[15] = NCI Yeast Anticancer Drug Screen. Data for the mlh1 rad18 strain (AID 175); conditions: S. cerevisiae mlh1 rad18 strain growth inhibition, active compounds read high
How it was run: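 Cells of a genetically altered yeast strain, deficient in DNA damage repair, were treated with compound. Their growth was then compared with that of vehicle-treated cultures to give inhibition.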

[16] = NCI Yeast Anticancer Drug Screen. Data for the rad18 strain (AID 177); conditions: S. cerevisiae rad18 mutant growth inhibition, active compounds read high
How it was run: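 Compounds are applied to a repair-deficient yeast strain, and growth is compared with that of vehicle-treated cultures to give percent inhibition.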

[17] = at 5.0 µM (retest, dose inferred, filed as 0.5)
[18] = at 50.0 µM (retest, dose inferred, filed as 5.0)

Measured: growth inhibition

O=C(NCCCCNCCCNC(=O)c1cc(-c2ccccc2)nc2ccccc12)c1cc(-c2ccccc2)nc2ccccc12
active: [1]; at 100.0 µM 92% | [2]; at 100.0 µM 91% | [3]; at 100.0 µM 91% | [4]; at 100.0 µM 94% | [5]; at 33.0 µM 81% | [5]; [18] 97% | [5]; at 50.0 µM 97% | [5]; at 100.0 µM 92% | [6]; at 50.0 µM 97.3% | [6]; at 100.0 µM 94% | [7]; at 33.0 µM 96% | [7]; at 100.0 µM 94% | [8]; at 50.0 µM 97.5% | [9]; at 100.0 µM 91% | [10]; at 50.0 µM 97.6% | [11]; at 50.0 µM 97.2% | [11]; at 100.0 µM 92% | [12]; at 100.0 µM 93% | [13]; at 100.0 µM 94% | [14]; at 100.0 µM 93% | [15]; [18] 92% | [16]; at 33.0 µM 89% | [16]; at 100.0 µM 91%
inactive: [1]; at 1.2 µM -1% | [1]; at 3.7 µM -1% | [1]; at 11.0 µM -3% | [1]; at 33.0 µM 40% | [2]; at 1.2 µM 6% | [2]; at 3.7 µM 2% | [2]; at 11.0 µM 2% | [2]; at 33.0 µM 5% | [3]; at 1.2 µM 1% | [3]; at 3.7 µM 4% | [3]; at 11.0 µM 12% | [3]; at 33.0 µM 32% | [4]; at 1.2 µM 2% | [4]; at 3.7 µM 2% | [4]; at 11.0 µM -1% | [4]; at 33.0 µM 59% | [5]; at 1.2 µM -5% | [5]; at 3.7 µM -5% | [5]; [17] -29% | [5]; at 11.0 µM -3% | [6]; at 1.2 µM -1% | [6]; at 3.7 µM -3% | [6]; [17] -15% | [6]; at 11.0 µM -4% | [6]; at 33.0 µM 56% | [6]; [18] 59% | [7]; at 1.2 µM 0% | [7]; at 3.7 µM -2% | [7]; at 11.0 µM 1% | [8]; [17] -16% | [8]; [18] 58% | [9]; at 1.2 µM 1% | [9]; at 3.7 µM -1% | [9]; at 11.0 µM -1% | [9]; at 33.0 µM 43% | [10]; [17] 40% | [10]; [18] 55% | [11]; at 1.2 µM -2% | [11]; at 3.7 µM -1% | [11]; [17] -8% | [11]; at 11.0 µM -2% | [11]; at 33.0 µM 50% | [11]; [18] 65% | [12]; at 1.2 µM 2% | [12]; at 3.7 µM -1% | [12]; at 11.0 µM -2% | [12]; at 33.0 µM 20% | [13]; at 1.2 µM 0% | [13]; at 3.7 µM -1% | [13]; at 11.0 µM 0% | [13]; at 33.0 µM 63% | [14]; at 1.2 µM 0% | [14]; at 3.7 µM 0% | [14]; at 11.0 µM 1% | [14]; at 33.0 µM 33% | [15]; [17] -13% | [15]; at 50.0 µM 39.5% | [16]; at 1.2 µM 0% | [16]; at 3.7 µM -1% | [16]; at 11.0 µM -1%
